Assay results from PubChem BioAssay (EPA / NIEHS).
Values joined by “and” are separate entries in the source; they are usually repeats but may differ in a detail not shown here. Identical values can stand only once. A structure can be active in one record and inactive in another. Active and inactive are the calls of the source. How the source made its calls: active means hit-call score of the fitted dose curve at least 0.9, where 1 is the maximum; inconclusive means response in the unintended direction; inactive means score below 0.9.

Tested on: rat CYP2B1, gene 24300
Test: NVS_ADME_rCYP2B1: NovaScreen (NVS) CYP450-related Enzyme Activity (ADME) Assay for rat CYP2B1 (AID 2283117)
Protocol: NVS_ADME_rCYP2B1 is a biochemical, single-readout assay that uses extracted gene-proteins in a cell-free assay. Measurements were taken 0.75 hour after chemical dosing in a 96-well plate.NVS_ADME_rCYP2B1 is one of one assay component(s) measured or calculated from the NVS_ADME_rCYP2B1 assay. It is designed to make measurements of enzyme activity, a form of enzyme reporter, as detected with fluorescence intensity signals by Fluorescence technology.Data from the assay component NVS_ADME_rCYP2B1 was analyzed into 1 assay endpoint. This assay endpoint, NVS_ADME_rCYP2B1, was analyzed in the positive analysis fitting direction relative to Acetonitrile as the negative control and baseline of activity. Using a type of enzyme reporter, loss-of-signal activity can be used to understand changes in the enzymatic activity as they relate to the gene Cyp2b1. Furthermore, this assay endpoint can be referred to as a primary readout, because this assay has produced multiple assay endpoints where this one serves a enzymatic activity function. To generalize the intended target to other relatable targets, this assay endpoint is annotated to the cyp intended target family, where the subfamily is xenobiotic metabolism.
Binding assays used specific radioligands (tritiated, iodinated) with non-radioactive competitive displacement ligands in agonist or antagonist protocols (as indicated) and various reference compounds and inhibitors to titrate specific binding to receptors and transporters. Most enzyme assays (CYPs, kinases, phosphatases, proteases, HDACs) used recombinant protein and specific substrates (fluorescence mostly, some colorimetric and radioactive) and inhibitors, followed by a biochemical separation of substrate and product. All assays for the biochemical HTS were initially run in duplicate at a single concentration (10 uM for CYP450 assays and 25 uM for all others). Assay-chemical combinations meeting a pre-defined threshold (e.g., 30% inhibition and other criteria defined below) were then run in singleton concentration-response format with maximum concentration of 20 uM for CYPs and 50 uM for all others. Each assay was run with positive and negative controls, and concurrent controls on every plate. The follow-up (secondary) screen tested active chemical-pairs in concentration series, as well as a few additional assays not tested in the primary screen, some selected negative inactives, and several cases re-run in the concentration series for confirmatory purposes.

SMILES	AC50	outcome
C#CCOC(=O)[C@@H](C)Oc1ccc(Oc2ncc(Cl)cc2F)cc1	1.36 µM (active)	
Oc1ccc(C(c2ccc(O)cc2)C(Cl)(Cl)Cl)cc1	9.18 µM (active)	
CCCCOC(=O)C(C)Oc1ccc(Oc2ccc(C(F)(F)F)cn2)cc1 (stereo not drawn)		inactive
CCN(CC)CCOc1ccc(C(=C(Cl)c2ccccc2)c2ccccc2)cc1	7.35 µM (active) and 7.71 µM (active)	inactive
CC(=O)O[C@]1(C(C)=O)CC[C@H]2[C@@H]3C=C(Cl)C4=CC(=O)[C@@H]5C[C@@H]5[C@]4(C)[C@H]3CC[C@@]21C		inactive
BrC1CCC(Br)C(Br)CCC(Br)C(Br)CCC1Br (stereo not drawn)		inactive
C=CCOC(Cn1ccnc1)c1ccc(Cl)cc1Cl (stereo not drawn)	0.0108 µM (active)	
Cc1cc(O)cc(C)c1Cl	16.7 µM (active)	
C[C@]12CC[C@@H]3c4ccc(O)cc4CC[C@H]3[C@@H]1CC[C@@H]2O	14.1 µM (active)	
CC(=O)[C@H]1CC[C@H]2[C@@H]3CCC4=CC(=O)CC[C@]4(C)[C@H]3CC[C@]12C		inactive
NC(=NCCCCCCN=C(N)/N=C(\N)Nc1ccc(Cl)cc1)/N=C(\N)Nc1ccc(Cl)cc1	5.93 µM (active)	
N#CSCSc1nc2ccccc2s1	3.96 µM (active)	
CC(C)(C)[C@@H](O)[C@@H](Cc1ccc(Cl)cc1)n1cncn1	1.35 µM (active)	
CCCCCCCCCCCCCC[P+](CCCC)(CCCC)CCCC	6.5 µM (active)	
CCCCCCC(C)OC(=O)COc1nc(F)c(Cl)c(N)c1Cl (stereo not drawn)	6.09 µM (active)	
O=c1c(-c2ccc(O)cc2)coc2cc(O)cc(O)c12		inactive
C#C[C@]1(O)CC[C@H]2[C@@H]3CCc4cc(O)ccc4[C@H]3CC[C@@]21C	2.5 µM (active) and 4.16 µM (active) and 1.77 µM (active)	
